Test results from PubChem BioAssay AID1259415 (National Center for Advancing Translational Sciences (NCATS), 2018).
Screen size: about 410,000 compounds; about 18,000 (4.4%) were called active. About 7% were inconclusive and are not listed. Only a selection was taken, and actives are over-represented in it overall. A number with no mark means an inactive call. No stated cut-off is given here; in the data, active means activity change below about -60%; inconclusive means no clear call, values can overlap the other calls; inactive means above about -39%.

Assay: qHTS Assay for inhibitors of the human cytomegalovirus (HCMV)
Conditions: HFF cells, HCMV-luciferase reporter, 72 h; at 57.5 µM; active compounds read low
Outline: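 Compounds were evaluated in HFFs infected with an HCMV luciferase reporter virus (MOI 1 PFU/cell). Luciferase in lysates collected 72 h post infection served as the replication measure.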
On the % scale 0 is the no-effect control and ±100 the full control effect.

| Structure (SMILES) | activity change, negative = inhibition |
| --- | --- |
| Cc1ccc(Cn2cc(CCC(=O)NCc3ccc(OC(C)C)cc3)c3ccccc32)cc1 | 4.19% |
| Cc1ccc(C)c(S(=O)(=O)N2CCN(c3ncnc4sccc34)CC2)c1 | -96.6% (active) |
| COC(=O)c1[nH]c2cccc(C)c2c1NC(=O)CN1CCCc2ccccc21 | 52.8% |
| CCCCCCCCN1C(=O)[C@H](CC(=O)NCc2cccc3ccccc23)C[C@@]2(C(=O)OC)CCCCC=C12 | 11.4% |
| Clc1ccc(-n2nnnc2-c2cnc(-c3ccccn3)nc2-c2cccs2)cc1 | -103% (active) |
| O=C1C=C(NCCNc2c(F)c(F)c(CO)c(F)c2F)CCC1 | 74.7% |
| CC1CN(C(=S)Nc2ccc(S(N)(=O)=O)cc2)CC(C)O1 (stereo not given) | 70.7% |
| O=C(NC1CC(=O)N(c2ccc(F)cc2)C1)c1cccs1 (stereo not given) | 70.7% |
| O=S(=O)(c1ccc(Cl)cc1)c1nnn2c1nc(NC1CCCC1)c1sccc12 | 21.2% |
| CC(=O)Nc1c2c(nn1-c1ccc(C)cc1C)CS(=O)C2 (stereo not given) | 0% |
| CCc1ccccc1N1C(=O)CN(S(=O)(=O)CC)CC1(C)C(=O)NC1CCCCC1 (stereo not given) | 0% |
| Cc1nc(NC(=O)CN(C)S(=O)(=O)c2ccc(Cl)cc2)sc1C | 12.3% |
| Cc1ccc(C(=O)N/N=C\c2cc(Br)c(Br)o2)cn1 | -32.6% |
| Cc1cc(NC(=O)c2cccc(Cl)c2)ccc1-c1cc2ccccc2oc1=O | 28.2% |
| CCCCNc1c(-c2cccc(Sc3ccc(OC)cc3)c2)nc2ccccn12 | -28.4% |
| O=C(NCCCO)C(=O)Nc1c2c(nn1-c1ccccc1)CSC2 | -2.71% |
| COc1ccc(C(=O)NC(=S)NNC(=O)CCc2ccccc2)cc1 | -85.4% (active) |
| CCCCN1C(=O)c2[nH]nc(-c3ccccc3O)c2C1c1cccc(OCc2ccccc2)c1 (stereo not given) | -19% |
| N#CCCN(CCC#N)c1nnc(-c2ccccc2)s1 | 3.02% |
| COc1cccc(CNC(=O)C2CCC(CNS(=O)(=O)c3cccs3)CC2)c1 (stereo not given) | -3.87% |
| O=C(CN1CCSc2ccccc21)N1CCN(c2ccccc2)CC1 | -1.62% |
| C/C(=N/NC(=O)c1ccn(C)n1)c1ccncc1 | 22.2% |
| CCOc1ccc(CNC(=O)c2ccc(CS(=O)c3ccccc3)o2)cc1 (stereo not given) | -3.55% |

| Structure (SMILES) | activity change, negative = inhibition |
| --- | --- |
| O=c1cc(O)c(-c2cccc(C(F)(F)F)c2)c(Cl)[nH]1 | -14.8% |
| Cc1cccc(CNC(=O)c2cnc3sc(N4CCCCC4)nn3c2=O)c1 | 27.1% |
| CCc1ccc(NC(=O)CCS(=O)(=O)c2cc3c(cc2Cl)NC(=O)CO3)cc1 | 4.24% |
| CCN(CC)S(=O)(=O)c1ccc(C)c(NC(=O)COc2ccc(Br)cc2Cl)c1 | 24.1% |
| Cn1c(=O)c2sccc2n2c(CCC(=O)NCc3ccccc3Cl)nnc12 | 9.44% |
| CC(C)c1ccc(OCC(=O)N(Cc2ccc(N(C)C)cc2)C2CCS(=O)(=O)C2)cc1 (stereo not given) | 7.29% |
| Cc1nc2nc(SCC(=O)NC3CCC(C)CC3)nn2c(C)c1Cc1ccccc1Cl (stereo not given) | -21.3% |
| CCOc1cccc(CC(=O)N2CCc3c([nH]c4ccccc34)C2c2ccc(F)cc2)c1OCC (stereo not given) | -33.4% |
| CNC(=O)CN1C(=O)c2cccnc2Sc2ccccc21 | 16.8% |
| O=C(NCCCN1CCCC1=O)c1cccc(S(=O)(=O)NCc2ccccc2)c1 | 0.765% |
| CCOC(=O)CNC(=O)c1cc2c(=O)n3cccc(C)c3nc2s1 | 9.74% |
| Cc1cc(C)nc(NS(=O)(=O)c2ccc(NC(=O)c3cc(=O)c4ccc(C)c(C)c4o3)cc2)n1 | -4.22% |
| COc1ccc(C(C(=O)NC2CCCCC2)N(C(=O)CCl)c2ccccc2Cl)cc1 (stereo not given) | -97.5% (active) |
| Cc1ccc(S(=O)(=O)N2CCC(C(=O)NCCC3=CCCCC3)CC2)cc1C | -15.1% |
| CCc1cccc(-n2nnc(-c3nsc(NC(=O)c4ccc(C)cc4)n3)c2C)c1 | -39.1% |
| CN(C1CCS(=O)(=O)C1)S(=O)(=O)c1ccc2ccccc2c1 (stereo not given) | -24.3% |
| CO/N=C/CC(=O)c1ccc(OC)cc1 | -35.1% |
| COC(=O)c1c(NC(=O)C(C)Oc2ccc(Cl)c(C)c2)sc(C)c1C (stereo not given) | 24.4% |
| CCC(=O)N1CCc2cc(Br)cc(S(=O)(=O)Nc3ccc(C)cc3C)c21 | -2.54% |
| COc1ccc2c(c1)c(C(=O)N/N=C/c1cccs1)c(C)n2C | -14.7% |
| c1ccc(C(=NNc2nc3ccccc3s2)c2ccccn2)cc1 | -99.2% (active) |
| O=C(Cc1ccc(Cl)cc1)NCCN1CCN(C(=O)Cc2ccc(Cl)cc2)CC1 | -18.4% |
| CN(C(=O)c1ccc2c(c1)N(Cc1cccc(Cl)c1)C(=O)c1ccccc1S2=O)C1CCCCC1 (stereo not given) | -63.4% (active) |

| Structure (SMILES) | activity change, negative = inhibition |
| --- | --- |
| c1ccc2sc(SNC3CCCCC3)nc2c1 | 15% |
| Cc1ccccc1N(C(=O)CNC(=O)c1cccs1)C(C(=O)NC1CCCC1)c1ccncc1 (stereo not given) | 62.4% |
| Cc1ccc(C(=O)CSc2nc(-c3ccccc3)nc3c2CCCC3)c(C)c1 | 2.92% |
| Cc1ccccc1OCCOc1ccc([N+](=O)[O-])cc1/C=N/n1cnnc1 | -98.2% (active) |
| COc1ccc(-c2cc(-c3ccc(F)cc3)nc3c2COc2ccccc2-3)cc1 | -6.64% |
| Cc1ccc2c(=O)c(C(=O)c3ccc(F)cc3)cn(CC(=O)NC3CCCCC3)c2n1 | 6.71% |
| CCOc1ccc(NC(=O)CCc2c(C)nn(-c3ccc(N4CCCC4)nn3)c2C)cc1 | -23.2% |
| Cc1ccc(F)cc1NC(=O)CCSc1nc(-c2ccco2)cc(C(F)(F)F)n1 | -17% |
| CCOC(=O)C1CCCN(C(=O)c2ccc(N(C)C)cc2)CC1 (stereo not given) | 14.9% |
| CCc1cc2c(NC3CCCC3)ncnc2s1 | -76.1% (active) |
| O=C(CSc1ccc(-c2ccco2)nn1)NCc1ccc2c(c1)OCO2 | -3.61% |
| CCn1cc(C(=O)NCc2ccccc2)c(=O)c2cc(S(=O)(=O)N3CCCCC3)ccc21 | 1.38% |
| C/C(=N\NC(=O)c1ccoc1C)c1ccccc1O | -91.4% (active) |
| O=C(C1CC(=O)N(c2ccc(Br)cc2)C1)N1CCCC1 (stereo not given) | -23.4% |
| CC(=O)NC(CC(=O)Nc1ccc(S(=O)(=O)N2CCOCC2)cc1)c1ccccc1 (stereo not given) | 0% |
| Cc1c(C)c(C)c(S(=O)(=O)N2CCC3(CC2)OCCO3)c(C)c1C | -6.48% |
| Nc1nc(SCC(=O)NCCN2CCOCC2)nc2sc3c(c12)CCC3 | 5.31% |
| Cc1cc(C(=O)OCC(=O)c2c(N)n(C)c(=O)n(C)c2=O)c(C)o1 | -20.6% |
| O=c1[nH]c2cc(Br)ccc2n2cccc12 | -16.7% |
| O=C(Cc1csc(Nc2nc(=S)[nH]c3ccccc23)n1)NCCCN1CCN(c2cccc(Cl)c2)CC1 | 2.37% |
| CCOC(=O)c1ccc(NC(=O)C2CCN(S(=O)(=O)c3ccc4c(c3)CCCC(=O)N4)CC2)cc1 | -34.6% |
| CCN(CC)CCNC(=O)c1ccc(NC(=O)c2c(F)cccc2Cl)cc1 | -23.1% |
| CCc1ccccc1NC(=O)c1ccc(F)c(S(=O)(=O)NC2CCCCCC2)c1 | 27% |

| Structure (SMILES) | activity change, negative = inhibition |
| --- | --- |
| Cc1oc2ncnc(N3CCOCC3)c2c1C(=O)NCCc1ccccc1 | -27.7% |
| CC(C)CCN(C(=O)Nc1ccc(Cl)c(Cl)c1)C(C)c1cccs1 (stereo not given) | 15.6% |
| COc1ccc(-c2nc(Cn3c(=O)cc(C)c4c(C)nn(-c5ccccc5)c43)c(C)o2)cc1OC | 18.8% |
| O=C(CCS(=O)(=O)c1cc(Br)cc2c1N(C(=O)C1CC1)CC2)Nc1ccc(C(F)(F)F)cc1 | 1.29% |
| CN(C)CCCN(C(=O)c1ccc(S(=O)(=O)N2CCCc3ccccc32)cc1)c1nc2ccc(F)cc2s1 | -113% (active) |
| Cc1nnc(SCc2cc(=O)c3cc(F)ccc3[nH]2)n1C | 17.7% |
| COc1ccc(C(=O)N2CCC(c3nc4ccccc4o3)CC2)cc1 | 43.5% |
| O=C(CSc1ccc(-c2ccc(F)cc2)nn1)Nc1ccc2c(c1)OCCO2 | 16.6% |
| O=C(N/C(=C\c1ccc(O)cc1)C(=O)N1CCCCC1)c1ccccc1 | -16.2% |
| COc1ccccc1N(CC(=O)Nc1c(C)n(C)n(-c2ccccc2)c1=O)S(=O)(=O)c1ccccc1 | -32% |
| COc1ccc(NC(=O)Cn2c(=O)n(CCC(C)C)c(=O)c3cccnc32)cc1Cl | -4.37% |
| CCCCNC(=O)C(C)N(CCN(C)C)C(=O)CCCN1C(=O)NC(c2ccc(Cl)cc2)C(C(=O)OCc2ccccc2)=C1C (stereo not given) | -68% (active) |
| Cc1ccc(OCC(=O)Nc2ccc(C(=O)O)cc2NC(=O)COc2ccc(C)c(C)c2)cc1C | -98.3% (active) |
| COc1ccc(CCNC(=O)CSCc2ccc(Br)cc2)cc1OC | -9.05% |
| COC(=O)[C@@H]1CCCN1C(=O)c1cc(COc2cccc3cccnc23)on1 | -61.4% (active) |
| O=C(CSc1ccccc1F)NC1CCS(=O)(=O)C1 (stereo not given) | -105% (active) |
| O=C(Nc1ccc(OC(F)(F)F)cc1)c1cc2c(=O)n3ccccc3nc2s1 | -5.91% |
| Cc1nnc(SCC(=O)N2c3ccccc3C(C)(c3ccc(Cl)cc3)CC2(C)C)s1 (stereo not given) | -74.1% (active) |
| COC(=O)/C(=C1\Oc2ccc(C(C)(C)C)cc2S1)C(F)(F)F | -66.8% (active) |
| Cc1ccc(S(=O)(=O)N(C)C)cc1NC(=O)COC(=O)C1COc2ccccc2O1 (stereo not given) | 19% |
| CC(C)CCn1c(=O)c2c(nc3n2CCCN3Cc2ccccc2)n(C)c1=O | -22.4% |
